Conditions in all cases: Compound concentration 20.0 uM
In test [1] the target is Tyrosine-protein kinase ABL1 (Homo sapiens) (UniProt P00519).
In test [2] the target is Bromodomain-containing protein 4 (Homo sapiens) (UniProt O60885).
In test [3] the target is Cyclin-dependent kinase 2 (Homo sapiens) (UniProt P24941).
Test [4] has as its target Casein kinase I isoform delta (Homo sapiens) (UniProt P48730).
Test [5] deals with Glycogen synthase kinase-3 beta (Homo sapiens) (UniProt P49841).
Test [6] deals with Mitogen-activated protein kinase 1 (Homo sapiens) (UniProt P28482).
Chain of Mitogen-activated protein kinase 1 (Homo sapiens) (P28482 whole entry): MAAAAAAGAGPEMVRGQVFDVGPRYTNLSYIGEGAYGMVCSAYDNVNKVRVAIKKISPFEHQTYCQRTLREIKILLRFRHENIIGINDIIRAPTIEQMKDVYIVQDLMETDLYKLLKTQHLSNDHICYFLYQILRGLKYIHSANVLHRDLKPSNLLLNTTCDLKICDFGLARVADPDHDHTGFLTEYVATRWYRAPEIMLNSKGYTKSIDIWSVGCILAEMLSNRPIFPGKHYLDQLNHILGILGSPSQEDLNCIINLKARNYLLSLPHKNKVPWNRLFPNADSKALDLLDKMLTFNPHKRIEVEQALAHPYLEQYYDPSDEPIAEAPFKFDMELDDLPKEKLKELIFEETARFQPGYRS
In test [7] the target is T1, Aurora kinase A (Homo sapiens) (UniProt O14965).
T1 sequence (whole entry): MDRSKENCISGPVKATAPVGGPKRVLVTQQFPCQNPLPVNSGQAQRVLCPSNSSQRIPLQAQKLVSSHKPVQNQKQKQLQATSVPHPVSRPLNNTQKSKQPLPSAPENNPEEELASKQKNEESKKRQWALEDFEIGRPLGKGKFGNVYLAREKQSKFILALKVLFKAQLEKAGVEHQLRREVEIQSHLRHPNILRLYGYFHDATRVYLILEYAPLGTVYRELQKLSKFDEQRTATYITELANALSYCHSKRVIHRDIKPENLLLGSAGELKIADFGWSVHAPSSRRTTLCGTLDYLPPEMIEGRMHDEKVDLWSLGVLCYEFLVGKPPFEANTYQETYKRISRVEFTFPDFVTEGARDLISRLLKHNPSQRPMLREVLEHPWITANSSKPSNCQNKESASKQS

Test [8] addresses T2, Transcription intermediary factor 1-alpha (Homo sapiens) (UniProt O15164).
T2 sequence (whole entry): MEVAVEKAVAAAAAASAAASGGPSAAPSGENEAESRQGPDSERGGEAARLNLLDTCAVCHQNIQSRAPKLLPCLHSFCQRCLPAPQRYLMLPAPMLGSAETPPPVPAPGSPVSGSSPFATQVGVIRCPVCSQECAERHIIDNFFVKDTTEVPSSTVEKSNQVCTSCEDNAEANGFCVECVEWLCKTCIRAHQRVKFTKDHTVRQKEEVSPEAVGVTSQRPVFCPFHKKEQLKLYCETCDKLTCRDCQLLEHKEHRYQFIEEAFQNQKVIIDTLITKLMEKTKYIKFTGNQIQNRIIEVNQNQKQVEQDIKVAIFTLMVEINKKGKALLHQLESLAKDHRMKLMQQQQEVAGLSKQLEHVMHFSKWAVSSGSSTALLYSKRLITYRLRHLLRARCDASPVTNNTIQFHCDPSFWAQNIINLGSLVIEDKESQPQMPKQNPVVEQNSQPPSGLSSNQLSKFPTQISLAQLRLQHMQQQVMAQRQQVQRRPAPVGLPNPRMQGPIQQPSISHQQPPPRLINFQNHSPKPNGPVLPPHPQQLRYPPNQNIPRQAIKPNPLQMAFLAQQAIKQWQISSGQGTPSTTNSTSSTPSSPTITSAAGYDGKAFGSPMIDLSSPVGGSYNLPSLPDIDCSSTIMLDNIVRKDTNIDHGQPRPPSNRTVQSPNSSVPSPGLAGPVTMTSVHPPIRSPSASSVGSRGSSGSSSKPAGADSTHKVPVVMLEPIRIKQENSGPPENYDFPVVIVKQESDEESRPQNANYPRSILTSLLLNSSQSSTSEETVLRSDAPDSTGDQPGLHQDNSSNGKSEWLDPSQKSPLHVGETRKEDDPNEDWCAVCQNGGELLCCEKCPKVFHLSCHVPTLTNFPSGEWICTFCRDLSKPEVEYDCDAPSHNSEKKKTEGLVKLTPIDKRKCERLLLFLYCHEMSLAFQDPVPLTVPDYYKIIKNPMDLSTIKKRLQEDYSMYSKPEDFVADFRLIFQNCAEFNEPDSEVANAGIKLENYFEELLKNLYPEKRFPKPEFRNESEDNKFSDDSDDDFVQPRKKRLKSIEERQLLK

The ΔTm is the shift of the melting midpoint relative to a reference.

Chain of Casein kinase I isoform delta (Homo sapiens) (P48730 whole entry, looked up, canonical isoform): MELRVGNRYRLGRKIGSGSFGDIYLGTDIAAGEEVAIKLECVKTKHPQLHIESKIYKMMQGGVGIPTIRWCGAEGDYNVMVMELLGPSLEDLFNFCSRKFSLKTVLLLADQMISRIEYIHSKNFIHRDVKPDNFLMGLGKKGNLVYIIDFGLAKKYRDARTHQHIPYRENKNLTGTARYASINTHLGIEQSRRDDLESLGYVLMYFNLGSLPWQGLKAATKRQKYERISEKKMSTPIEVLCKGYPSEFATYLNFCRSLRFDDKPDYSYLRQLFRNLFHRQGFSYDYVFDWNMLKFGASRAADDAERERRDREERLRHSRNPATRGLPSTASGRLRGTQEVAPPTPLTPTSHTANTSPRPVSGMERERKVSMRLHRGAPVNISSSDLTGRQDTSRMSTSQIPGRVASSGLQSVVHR
Chain of Tyrosine-protein kinase ABL1 (Homo sapiens) (P00519 whole entry): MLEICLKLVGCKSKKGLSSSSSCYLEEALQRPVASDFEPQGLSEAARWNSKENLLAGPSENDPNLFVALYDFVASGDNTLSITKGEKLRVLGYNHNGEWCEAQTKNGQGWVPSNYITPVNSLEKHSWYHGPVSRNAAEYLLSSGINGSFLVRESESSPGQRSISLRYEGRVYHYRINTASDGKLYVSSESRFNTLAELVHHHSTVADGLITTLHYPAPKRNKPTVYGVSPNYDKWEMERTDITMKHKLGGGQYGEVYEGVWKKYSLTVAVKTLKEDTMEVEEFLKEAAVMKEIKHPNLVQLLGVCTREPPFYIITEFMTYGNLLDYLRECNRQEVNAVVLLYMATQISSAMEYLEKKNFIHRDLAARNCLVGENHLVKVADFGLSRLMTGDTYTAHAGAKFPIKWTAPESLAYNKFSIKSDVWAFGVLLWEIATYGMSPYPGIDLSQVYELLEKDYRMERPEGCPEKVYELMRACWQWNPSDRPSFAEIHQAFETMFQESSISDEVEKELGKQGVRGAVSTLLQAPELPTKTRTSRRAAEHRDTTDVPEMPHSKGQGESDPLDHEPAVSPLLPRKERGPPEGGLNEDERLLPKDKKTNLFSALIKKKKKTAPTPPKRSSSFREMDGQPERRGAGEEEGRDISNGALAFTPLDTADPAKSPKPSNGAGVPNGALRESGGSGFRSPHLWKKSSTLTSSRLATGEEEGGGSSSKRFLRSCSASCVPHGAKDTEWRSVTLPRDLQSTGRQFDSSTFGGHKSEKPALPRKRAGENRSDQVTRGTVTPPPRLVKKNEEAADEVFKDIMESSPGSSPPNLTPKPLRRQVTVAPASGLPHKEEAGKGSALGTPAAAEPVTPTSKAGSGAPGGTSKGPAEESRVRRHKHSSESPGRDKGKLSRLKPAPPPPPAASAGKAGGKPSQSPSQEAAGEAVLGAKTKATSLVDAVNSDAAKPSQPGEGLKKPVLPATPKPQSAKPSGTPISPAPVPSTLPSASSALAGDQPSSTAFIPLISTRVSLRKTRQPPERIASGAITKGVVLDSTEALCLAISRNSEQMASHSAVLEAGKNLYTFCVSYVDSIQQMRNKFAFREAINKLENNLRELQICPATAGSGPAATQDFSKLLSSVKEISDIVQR
Chain of Glycogen synthase kinase-3 beta (Homo sapiens) (P49841 whole entry, looked up): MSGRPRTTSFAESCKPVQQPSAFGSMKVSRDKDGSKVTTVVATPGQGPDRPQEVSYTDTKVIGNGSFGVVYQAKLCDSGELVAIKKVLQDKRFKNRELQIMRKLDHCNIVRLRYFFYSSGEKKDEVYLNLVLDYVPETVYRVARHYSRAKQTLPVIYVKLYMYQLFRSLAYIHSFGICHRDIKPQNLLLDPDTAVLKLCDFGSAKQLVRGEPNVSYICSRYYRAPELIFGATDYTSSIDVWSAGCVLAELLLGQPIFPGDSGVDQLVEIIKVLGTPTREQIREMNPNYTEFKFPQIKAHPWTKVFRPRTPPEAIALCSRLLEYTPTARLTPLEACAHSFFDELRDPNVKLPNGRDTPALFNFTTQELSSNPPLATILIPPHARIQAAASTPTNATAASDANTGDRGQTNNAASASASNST

As to `O=C(CNC(=O)[C@H](COP(=O)(O)O)NC(=O)CCc1c[nH]c2ccccc12)NCCCCc1ccccc1`, the ΔTm was 0.34 °C in test [1]; -3.51 °C in test [2]; 0.72 °C in test [3]; -0.09 °C in test [4]; -0.2 °C in test [5]; 0.17 °C in test [6]. The ΔTm is -1.56 °C in test [7] and 0.45 °C in test [8].

`CCCCCCNC(=O)n1cc(Cl)c(=O)n(C(=O)OCC(C)C)c1=O`: the ΔTm in test [1] is 0.44 °C; in test [2], -0.35 °C; in test [3], 0.16 °C; in test [4] it was -0.34 °C; in test [5], -0.76 °C; in test [6] it was -0.05 °C. The ΔTm in test [7] is -0.58 °C; in test [8] it was 0.93 °C.

`CN1Cc2c(Cl)cc(Cl)cc2[C@H](c2cccc(S(=O)(=O)NCCOCCOCCNC(=O)NCCCCNC(=O)NCCOCCOCCNS(=O)(=O)c3cccc([C@@H]4CN(C)Cc5c(Cl)cc(Cl)cc54)c3)c2)C1`: the ΔTm in test [1] is -0.4 °C; in test [2] it was -2.19 °C; in test [3] it was -0.62 °C; in test [4], -0.55 °C; in test [5] it was -1.54 °C; in test [6], 0 °C. Moreover, the results for the ΔTm in test [7] and in test [8] were -2.14 °C and -0.19 °C, respectively.

Turning to `CN1CC[C@@H](Oc2ccc(F)c(-c3nc4c(o3)C(=O)c3ccccc3C4=O)c2Cl)C1`, the ΔTm in test [1] was 0.09 °C; in test [2] it was 0.99 °C; in test [3], 0.38 °C; in test [4] it was -0.29 °C; in test [5] it was -0.09 °C; in test [6], 0.24 °C. Moreover, the ΔTm in test [7] was -1.95 °C; in test [8], -0.66 °C.

As for `N#C[C@@H]1CCCN1C(=O)CNC(=O)c1ccnc2ccc(OCCCN3CCN(C(=O)CN4CCN(CC(=O)O)CCN(CC(=O)O)CCN(CC(=O)O)CC4)CC3)cc12`, the ΔTm in test [1] is 0.75 °C; in test [2], -2.94 °C; in test [3], 0.18 °C; in test [4] it was -0.3 °C; in test [5] it was -0.21 °C; in test [6] it was 0.66 °C. Besides, the ΔTm was -2.4 °C in test [7] and 0.33 °C in test [8].

Consider `NS(=O)(=O)OC[C@H]1C[C@@H](Nc2ccnc3cc(-c4cccc(SC(F)(F)F)c4)nn23)[C@H](O)[C@@H]1O`, for which the ΔTm in test [1] was 1.49 °C; in test [2] it was 1.04 °C; in test [3], 0.04 °C; in test [4] it was 0.4 °C; in test [5] it was -1.24 °C; in test [6], 0.75 °C. Moreover, the results for the ΔTm in test [7] and in test [8] were -1.12 °C and 1.39 °C, respectively.

For `CN1CCN2c3c(cccc31)[C@@H]1CN(CCCC(=O)c3ccc(F)cc3)CC[C@@H]12`, the ΔTm was -0.01 °C in test [1]; -0.67 °C in test [2]; -0.01 °C in test [3]; -0.14 °C in test [4]; -0.53 °C in test [5]; 0.07 °C in test [6]. The ΔTm in test [7] is -0.26 °C; in test [8], 0.32 °C.

As for `CC(C)(C)c1ccc(CN(C(=O)CN(Cc2c(F)c(F)c(F)c(F)c2F)S(=O)(=O)c2ccc(F)cc2)c2ccc(C(=O)NO)cc2)cc1`, the ΔTm is 1.56 °C in test [1]; 8.81 °C in test [2]; 9.04 °C in test [3]; -5.74 °C in test [4]; 14.4 °C in test [5]; -2.29 °C in test [6]. The ΔTm in test [7] amounted to 9.93 °C; in test [8], 0 °C.

For `Cc1cc(C)c(CNC(=O)c2cc(Cl)c3c(c2C)O[C@@](C)([C@H]2CC[C@H](N(C)C)CC2)O3)c(=O)[nH]1`, the ΔTm is 0.37 °C in test [1]; -1.88 °C in test [2]; 0.46 °C in test [3]; 0.43 °C in test [4]; -0.76 °C in test [5]; 0.07 °C in test [6]. Moreover, the results for the ΔTm in test [7] and in test [8] were -0.52 °C and -2.02 °C, respectively.

Regarding `Cc1ncc(Cl)cc1NCc1ccc(C(=O)N[C@@H](CC2CCCC2)C(=O)NC2CC2)s1`, the ΔTm in test [1] (Protein concentration 2.0 uM) was 2 °C; in test [2] it was -3.44 °C; in test [3] it was -0.15 °C; in test [4], -0.05 °C; in test [5], 10.5 °C; in test [6], -3.12 °C. Further, the results for the ΔTm in test [7] and in test [8] were 7.63 °C and 2.21 °C, respectively.

As to `CC(C)c1cc(C(=O)N2CC[C@@H](NC(=O)C3CC3)C2)[nH]n1`, the ΔTm in test [1] was 0.79 °C; in test [2], -3.2 °C; in test [3] it was 0.06 °C; in test [4] it was -0.08 °C; in test [5], -0.75 °C; in test [6] it was 0.08 °C. Further, the ΔTm in test [7] was -2.47 °C; in test [8] it was 1.07 °C.
